# From PubChem BioAssay (EPA / NIEHS)
# Records with an inconclusive call do not appear. Activity calls are given as the source filed them. The calls were made as follows: active = hit-call score of the fitted dose curve at least 0.9, where 1 is the maximum; inconclusive = response in the unintended direction; inactive = score below 0.9.
# Assays:
# [1] = molecular target: human Ephrin type-B Receptor 1 (EphB1), EPHB1 (gene 2047) (UniProt P54762); assay: NVS_ENZ_hEphB1: NovaScreen (NVS) Enzymatic Assay for human Ephrin type-B Receptor 1 (EphB1) (AID 2283154)
# How it was run: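 Recombinant EphB1 activity read by fluorescence after mobility-shift separation of product from substrate, 1 h post-dosing. Compounds screened in duplicate at 25 uM; inhibition scored as signal loss relative to DMSO.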
# [2] = molecular target: human Esterase Plasma (ES), BCHE (gene 590) (UniProt P06276); assay: NVS_ENZ_hES: NovaScreen (NVS) Enzymatic Assay for human Esterase Plasma (ES) (AID 2283157)
# How it was run: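 Primary single-concentration screen at 25 uM in duplicate, then concentration-response to a 50 uM top dose. Human plasma esterase activity detected colorimetrically after 0.25 h incubation, with DMSO as baseline.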
# [3] = molecular target: Protein deacetylase HDAC6 (Homo sapiens) (UniProt Q9UBN7); assay: NVS_ENZ_hHDAC6: NovaScreen (NVS) Enzymatic Assay for human Histone Deacetylase 6 (HDAC6) (AID 2283164)
# How it was run: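 Concentration-response runs up to 50 uM followed a duplicate 25 uM single-point screen. Deacetylase activity of recombinant human HDAC6 read by fluorescence after 1 h, with mobility-shift separation of substrate and product; DMSO as baseline.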
# [4] = molecular target: Mitogen-activated protein kinase 3 (Homo sapiens) (UniProt P27361); assay: NVS_ENZ_hMAPK3: NovaScreen (NVS) Enzymatic Assay for human Mitogen-Activated Protein Kinase 3 (MAPK 3) (AID 2283177)
# How it was run: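 Chemicals were first tested in duplicate at 25 uM, with hits re-run as concentration series (max 50 uM). Recombinant enzyme activity, measured 1 h post-dose in a cell-free format, was read by fluorescence/mobility shift relative to DMSO.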
# [5] = molecular target: Collagenase 3 (Homo sapiens) (UniProt P45452); assay: NVS_ENZ_hMMP13: NovaScreen (NVS) Enzymatic Assay for human Matrix Metalloproteinase-13 (MMP13) (AID 2283182)
# How it was run: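 Recombinant MMP13 cleaving fluorescent substrate, cell-free, measured 1 h after dosing. Primary duplicate screen at 25 uM; actives tested in concentration-response up to 50 uM; loss of signal relative to DMSO.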
# [6] = molecular target: human Ephrin type-A Receptor 2 (EphA2), EPHA2 (gene 1969) (UniProt P29317); assay: NVS_ENZ_hEphA2: NovaScreen (NVS) Enzymatic Assay for human Ephrin type-A Receptor 2 (EphA2) (AID 2283155)
# How it was run: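 Enzyme activity of recombinant EphA2 read by fluorescence after mobility-shift separation, 1 h after dosing. Chemicals first tested at 25 uM (duplicate); those passing threshold run as concentration series, top 50 uM, single replicate, relative to DMSO.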
# [7] = molecular target: human Ephrin type-A Receptor 1 (EphA1), EPHA1 (gene 2041) (UniProt P21709); assay: NVS_ENZ_hEphA1: NovaScreen (NVS) Enzymatic Assay for human Ephrin type-A Receptor 1 (EphA1) (AID 2283158);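 also: activity is signal loss versus DMSO meaning EphA1 kinase inhibition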
# How it was run: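 Fluorescent substrate conversion, resolved by mobility-shift separation, measured 1 hour post-dosing using recombinant enzyme; signal loss relative to DMSO baseline. Single-concentration duplicates at 25 uM preceded singleton concentration series topping at 50 uM.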
# [8] = molecular target: Histone deacetylase 3 (Homo sapiens) (UniProt O15379); assay: NVS_ENZ_hHDAC3: NovaScreen (NVS) Enzymatic Assay for human Histone Deacetylase 3 (HDAC3) (AID 2283163)
# How it was run: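 Cell-free enzyme format: loss of fluorescent product after mobility-shift separation, 1 h incubation, recombinant human HDAC3. Single 25 uM duplicate screen first, then concentration series to a 50 uM top for hits; DMSO as baseline.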
# [9] = molecular target: Glycogen synthase kinase-3 beta (Homo sapiens) (UniProt P49841); assay: NVS_ENZ_hGSK3b: NovaScreen (NVS) Enzymatic Assay for human Glycogen Synthase Kinase-3 beta (GSK3b) (AID 2283165)
# How it was run: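 Recombinant enzyme with specific fluorescent substrate, 1 h, product separated by electrophoretic mobility shift. Primary duplicate screen at 25 uM; actives (e.g. 30% inhibition) followed in singleton concentration-response to 50 uM. Signal loss fitted versus DMSO.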
# [10] = molecular target: human MAP Kinase-Activated Protein Kinase 2 (MAPKAPK2), MAPKAPK2 (gene 9261) (UniProt P49137); assay: NVS_ENZ_hMAPKAPK2: NovaScreen (NVS) Enzymatic Assay for human MAP Kinase-Activated Protein Kinase 2 (MAPKAPK2) (AID 2283178)
# How it was run: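 Chemicals screened in duplicate at 25 uM, then to 50 uM top concentration in concentration-response, against recombinant human MAPKAPK2; substrate conversion read 1 hr post-dosing by fluorescence after electrophoretic mobility-shift separation, loss-of-signal relative to DMSO.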
# [11] = molecular target: human c-Jun N-terminal Kinases (JNK2), MAPK9 (gene 5601) (UniProt P45984); assay: NVS_ENZ_hJNK2: NovaScreen (NVS) Enzymatic Assay for human c-Jun N-terminal Kinases (JNK2) (AID 2283171)
# How it was run: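 Chemicals first tested in duplicate at 25 uM, then in singleton concentration series up to 50 uM, against extracted JNK2 enzyme. Activity loss read by fluorescence with mobility-shift separation 1 h post-dose; DMSO baseline.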
# [12] = molecular target: human Colony Stimulating Factor 1 Receptor (CSF1R), CSF1R (gene 1436) (UniProt P07333); assay: NVS_ENZ_hCSF1R: NovaScreen (NVS) Enzymatic Assay for human Colony Stimulating Factor 1 Receptor (CSF1R) (AID 2283150)
# How it was run: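 Compounds screened in duplicate at 25 uM, then concentration-response (top 50 uM) for those passing threshold such as 30% inhibition; recombinant CSF1R activity measured 1 h post-dosing via fluorescent substrate/product mobility-shift separation, loss of signal versus DMSO.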
# [13] = molecular target: human Elastase, ELANE (gene 1991) (UniProt P08246); assay: NVS_ENZ_hElastase: NovaScreen (NVS) Enzymatic Assay for human Elastase (AID 2283153)
# How it was run: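 Concentration-response to 50 uM max, run singly for chemicals passing a threshold (e.g., 30% inhibition) in a duplicate 25 uM single-point screen. Neutrophil-derived human elastase, absorbance read-out of enzyme activity at 1.5 h; DMSO baseline.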
# [14] = molecular target: human LYN Proto-Oncogene, Src family Tyrosine Kinase (LynA), LYN (gene 4067) (UniProt P07948); assay: NVS_ENZ_hLynA: NovaScreen (NVS) Enzymatic Assay for human LYN Proto-Oncogene, Src family Tyrosine Kinase (LynA) (AID 2283173)
# How it was run: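 Recombinant kinase with fluorescent substrate; product separated from substrate by electrophoretic mobility shift and read 1 h after dosing. Duplicate screen at 25 uM, then concentration-response up to 50 uM; activity scored as signal loss against DMSO.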
# [15] = molecular target: human Dual Specificity Protein Phosphatase 3 (DUSP3), DUSP3 (gene 1845) (UniProt P51452); assay: NVS_ENZ_hDUSP3: NovaScreen (NVS) Enzymatic Assay for human Dual Specificity Protein Phosphatase 3 (DUSP3) (AID 2283152);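 also: phosphatase activity of recombinant human DUSP3 on a fluorogenic substrate without cells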
# How it was run: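 Cell-free fluorescence-intensity enzyme activity assay with recombinant protein and substrate; loss of signal fitted relative to DMSO baseline. Primary screen in duplicate at 25 uM, actives then run in concentration series; measured 0 h after dosing.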
# [16] = molecular target: human Mitogen-Activated Protein Kinase 1 (MAPK 1), MAPK1 (gene 5594) (UniProt P28482); assay: NVS_ENZ_hMAPK1: NovaScreen (NVS) Enzymatic Assay for human Mitogen-Activated Protein Kinase 1 (MAPK 1) (AID 2283175)
# How it was run: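 Cell-free recombinant human MAPK1 enzymatic assay, fluorescence/electrophoretic mobility shift read at 1 h; loss of signal vs DMSO. Primary screen in duplicate at 25 uM; actives (e.g. ≥30% inhibition) run as concentration-response up to 50 uM.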
# [17] = molecular target: human MET Proto-Oncogene, Receptor Tyrosine Kinase (MET), MET (gene 4233) (UniProt P08581); assay: NVS_ENZ_hMet: NovaScreen (NVS) Enzymatic Assay for human MET Proto-Oncogene, Receptor Tyrosine Kinase (MET) (AID 2283180)
# How it was run: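 Hits from a 25 uM duplicate screen were retested in concentration series up to 50 uM. Enzyme activity was measured by fluorescence after electrophoretic separation of product from substrate, 1 h after compound addition, relative to DMSO.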
# [18] = molecular target: human Janus Kinase 2 (Jak2), JAK2 (gene 3717) (UniProt O60674); assay: NVS_ENZ_hJak2: NovaScreen (NVS) Enzymatic Assay for human Janus Kinase 2 (Jak2) (AID 2283169)
# How it was run: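 Single-point duplicate screen at 25 uM, with hits run in concentration series to a 50 uM top dose. Substrate-product separation by mobility shift with fluorescence detection, 1 h post-dosing; DMSO baseline.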
# [19] = molecular target: human Fibroblast Growth Factor Receptor 1 (FGFR1), FGFR1 (gene 2260) (UniProt P11362); assay: NVS_ENZ_hFGFR1: NovaScreen (NVS) Enzymatic Assay for human Fibroblast Growth Factor Receptor 1 (FGFR1) (AID 2283159)
# How it was run: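 Cell-free recombinant kinase with fluorescent substrate, product separated by electrophoretic mobility shift; read 1 hour after dosing, loss of signal relative to DMSO. Initial screen in duplicate at 25 uM, actives followed in concentration series.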
# [20] = molecular target: human Ephrin type-B Receptor 2 (EphB2), EPHB2 (gene 2048) (UniProt P29323); assay: NVS_ENZ_hEphB2: NovaScreen (NVS) Enzymatic Assay for human Ephrin type-B Receptor 2 (EphB2) (AID 2283156)
# How it was run: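 Compounds were first tested in duplicate at 25 uM, with hits rerun singly in concentration series up to 50 uM. Enzyme activity on fluorescent substrate was read at 1 h by mobility-shift separation, scored as signal loss relative to DMSO.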
# Sequence of human Ephrin type-B Receptor 1 (EphB1), EPHB1 (gene 2047) (P54762 whole entry, looked up): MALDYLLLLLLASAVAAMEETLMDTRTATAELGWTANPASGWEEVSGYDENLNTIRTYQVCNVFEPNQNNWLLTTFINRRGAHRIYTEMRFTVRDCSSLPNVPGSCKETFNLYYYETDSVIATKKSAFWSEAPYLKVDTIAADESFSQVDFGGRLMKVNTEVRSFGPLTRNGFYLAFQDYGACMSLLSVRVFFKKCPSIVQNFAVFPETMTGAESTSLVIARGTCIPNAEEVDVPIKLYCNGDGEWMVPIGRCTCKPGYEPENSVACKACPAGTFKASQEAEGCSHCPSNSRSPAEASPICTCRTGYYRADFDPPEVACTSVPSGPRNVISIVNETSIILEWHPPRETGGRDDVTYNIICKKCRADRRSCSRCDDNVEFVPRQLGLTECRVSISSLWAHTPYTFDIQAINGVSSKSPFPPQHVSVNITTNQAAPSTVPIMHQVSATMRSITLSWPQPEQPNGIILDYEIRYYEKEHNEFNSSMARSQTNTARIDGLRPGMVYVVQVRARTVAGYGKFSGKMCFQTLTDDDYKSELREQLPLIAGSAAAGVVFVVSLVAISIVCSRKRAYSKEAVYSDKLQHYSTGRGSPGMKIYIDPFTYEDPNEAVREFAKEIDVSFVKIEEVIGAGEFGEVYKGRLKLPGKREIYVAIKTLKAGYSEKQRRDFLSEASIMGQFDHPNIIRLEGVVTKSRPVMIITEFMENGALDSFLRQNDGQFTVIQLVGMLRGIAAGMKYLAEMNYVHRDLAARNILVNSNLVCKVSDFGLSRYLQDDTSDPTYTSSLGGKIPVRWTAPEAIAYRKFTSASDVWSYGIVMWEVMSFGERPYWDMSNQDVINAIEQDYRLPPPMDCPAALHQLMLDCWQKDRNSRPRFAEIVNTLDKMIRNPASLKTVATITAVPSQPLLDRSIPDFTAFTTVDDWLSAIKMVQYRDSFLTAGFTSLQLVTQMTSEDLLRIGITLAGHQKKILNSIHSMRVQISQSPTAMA
# Sequence of human Esterase Plasma (ES), BCHE (gene 590) (P06276 whole entry, looked up): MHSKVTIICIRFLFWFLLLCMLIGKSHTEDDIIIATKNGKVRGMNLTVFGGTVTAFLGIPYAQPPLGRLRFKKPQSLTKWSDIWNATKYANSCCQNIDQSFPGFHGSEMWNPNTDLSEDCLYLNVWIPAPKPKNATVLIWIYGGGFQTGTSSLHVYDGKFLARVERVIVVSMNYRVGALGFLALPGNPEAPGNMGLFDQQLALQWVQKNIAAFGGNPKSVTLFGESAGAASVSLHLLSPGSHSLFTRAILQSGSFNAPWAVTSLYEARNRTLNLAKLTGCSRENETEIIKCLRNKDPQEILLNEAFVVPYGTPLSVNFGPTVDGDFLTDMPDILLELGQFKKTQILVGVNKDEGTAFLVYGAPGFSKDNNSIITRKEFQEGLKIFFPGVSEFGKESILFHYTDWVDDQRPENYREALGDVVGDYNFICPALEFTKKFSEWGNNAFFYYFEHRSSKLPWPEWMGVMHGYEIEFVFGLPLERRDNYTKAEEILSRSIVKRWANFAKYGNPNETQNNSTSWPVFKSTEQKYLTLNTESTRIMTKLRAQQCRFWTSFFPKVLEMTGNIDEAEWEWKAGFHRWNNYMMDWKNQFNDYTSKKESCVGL
# Sequence of Mitogen-activated protein kinase 3 (Homo sapiens) (P27361 whole entry, looked up): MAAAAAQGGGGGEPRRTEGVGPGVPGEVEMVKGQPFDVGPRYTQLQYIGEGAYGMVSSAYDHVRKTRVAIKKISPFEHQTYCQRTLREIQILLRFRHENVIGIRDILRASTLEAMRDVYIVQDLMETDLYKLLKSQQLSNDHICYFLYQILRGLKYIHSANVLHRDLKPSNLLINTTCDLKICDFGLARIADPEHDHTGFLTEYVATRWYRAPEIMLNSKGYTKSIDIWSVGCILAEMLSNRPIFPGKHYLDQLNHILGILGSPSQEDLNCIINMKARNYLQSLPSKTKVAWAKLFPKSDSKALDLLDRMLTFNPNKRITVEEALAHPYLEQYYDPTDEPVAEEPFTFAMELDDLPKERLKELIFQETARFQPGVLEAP
# Sequence of human Dual Specificity Protein Phosphatase 3 (DUSP3), DUSP3 (gene 1845) (P51452 whole entry, looked up): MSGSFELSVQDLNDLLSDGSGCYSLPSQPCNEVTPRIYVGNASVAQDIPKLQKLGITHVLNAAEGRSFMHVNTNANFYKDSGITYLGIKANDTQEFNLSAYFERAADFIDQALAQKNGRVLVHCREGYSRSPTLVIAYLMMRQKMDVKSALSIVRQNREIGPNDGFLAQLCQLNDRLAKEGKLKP
# Sequence of human c-Jun N-terminal Kinases (JNK2), MAPK9 (gene 5601) (P45984 whole entry, looked up): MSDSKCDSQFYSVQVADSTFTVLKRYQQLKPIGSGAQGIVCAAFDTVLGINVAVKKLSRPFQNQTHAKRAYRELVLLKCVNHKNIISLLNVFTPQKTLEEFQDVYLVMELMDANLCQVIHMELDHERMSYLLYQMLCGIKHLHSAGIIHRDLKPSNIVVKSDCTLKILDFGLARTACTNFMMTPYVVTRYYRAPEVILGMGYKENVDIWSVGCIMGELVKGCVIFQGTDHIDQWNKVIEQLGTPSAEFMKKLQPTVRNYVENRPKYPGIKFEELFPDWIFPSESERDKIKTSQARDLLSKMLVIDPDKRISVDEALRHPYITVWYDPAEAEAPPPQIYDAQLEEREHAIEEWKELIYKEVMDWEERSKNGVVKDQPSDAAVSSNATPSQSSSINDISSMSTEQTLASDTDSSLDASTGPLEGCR
# Sequence of human Elastase, ELANE (gene 1991) (P08246 whole entry, looked up): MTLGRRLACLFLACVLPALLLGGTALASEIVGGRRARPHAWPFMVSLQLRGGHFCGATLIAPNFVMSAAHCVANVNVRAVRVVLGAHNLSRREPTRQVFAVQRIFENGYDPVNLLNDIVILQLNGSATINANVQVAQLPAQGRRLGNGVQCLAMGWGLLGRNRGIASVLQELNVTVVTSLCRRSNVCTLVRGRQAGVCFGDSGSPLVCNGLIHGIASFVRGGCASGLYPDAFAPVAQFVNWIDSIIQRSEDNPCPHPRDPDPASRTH
# Sequence of human MAP Kinase-Activated Protein Kinase 2 (MAPKAPK2), MAPKAPK2 (gene 9261) (P49137 whole entry, looked up): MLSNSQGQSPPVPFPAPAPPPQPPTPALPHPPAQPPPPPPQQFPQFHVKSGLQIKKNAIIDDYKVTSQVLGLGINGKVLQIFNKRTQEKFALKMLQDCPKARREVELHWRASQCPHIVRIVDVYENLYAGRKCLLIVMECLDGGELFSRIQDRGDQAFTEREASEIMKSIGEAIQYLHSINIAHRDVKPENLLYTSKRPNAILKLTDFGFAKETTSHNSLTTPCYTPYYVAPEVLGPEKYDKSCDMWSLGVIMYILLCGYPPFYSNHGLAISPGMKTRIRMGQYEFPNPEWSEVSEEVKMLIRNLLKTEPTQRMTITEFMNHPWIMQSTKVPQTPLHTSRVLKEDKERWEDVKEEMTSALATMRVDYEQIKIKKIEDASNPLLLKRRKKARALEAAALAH
# Sequence of human Ephrin type-A Receptor 2 (EphA2), EPHA2 (gene 1969) (P29317 whole entry, looked up): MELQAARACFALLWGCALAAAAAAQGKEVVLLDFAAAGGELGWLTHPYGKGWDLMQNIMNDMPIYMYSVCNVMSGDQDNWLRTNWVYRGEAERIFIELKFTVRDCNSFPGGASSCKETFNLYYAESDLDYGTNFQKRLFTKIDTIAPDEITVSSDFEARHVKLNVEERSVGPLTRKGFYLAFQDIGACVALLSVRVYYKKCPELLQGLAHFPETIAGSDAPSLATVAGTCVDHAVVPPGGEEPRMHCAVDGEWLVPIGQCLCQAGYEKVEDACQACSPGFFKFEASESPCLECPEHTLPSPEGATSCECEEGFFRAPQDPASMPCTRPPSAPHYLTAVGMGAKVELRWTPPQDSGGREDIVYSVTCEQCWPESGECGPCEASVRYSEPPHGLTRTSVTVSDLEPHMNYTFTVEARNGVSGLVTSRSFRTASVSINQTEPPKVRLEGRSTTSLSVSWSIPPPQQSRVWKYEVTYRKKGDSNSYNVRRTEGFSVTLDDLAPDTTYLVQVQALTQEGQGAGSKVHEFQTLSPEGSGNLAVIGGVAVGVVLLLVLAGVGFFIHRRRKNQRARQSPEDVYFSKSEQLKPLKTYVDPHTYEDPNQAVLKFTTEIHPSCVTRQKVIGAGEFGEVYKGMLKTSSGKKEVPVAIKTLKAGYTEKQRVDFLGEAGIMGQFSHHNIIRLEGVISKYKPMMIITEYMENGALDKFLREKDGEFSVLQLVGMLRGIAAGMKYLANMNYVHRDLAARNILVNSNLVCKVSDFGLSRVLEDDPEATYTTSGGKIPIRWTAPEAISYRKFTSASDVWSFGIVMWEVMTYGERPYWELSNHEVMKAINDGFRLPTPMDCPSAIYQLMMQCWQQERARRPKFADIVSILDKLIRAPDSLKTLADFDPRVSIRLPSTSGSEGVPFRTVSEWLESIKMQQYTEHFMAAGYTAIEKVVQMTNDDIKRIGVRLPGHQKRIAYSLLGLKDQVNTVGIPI
# Sequence of Glycogen synthase kinase-3 beta (Homo sapiens) (P49841 whole entry, looked up): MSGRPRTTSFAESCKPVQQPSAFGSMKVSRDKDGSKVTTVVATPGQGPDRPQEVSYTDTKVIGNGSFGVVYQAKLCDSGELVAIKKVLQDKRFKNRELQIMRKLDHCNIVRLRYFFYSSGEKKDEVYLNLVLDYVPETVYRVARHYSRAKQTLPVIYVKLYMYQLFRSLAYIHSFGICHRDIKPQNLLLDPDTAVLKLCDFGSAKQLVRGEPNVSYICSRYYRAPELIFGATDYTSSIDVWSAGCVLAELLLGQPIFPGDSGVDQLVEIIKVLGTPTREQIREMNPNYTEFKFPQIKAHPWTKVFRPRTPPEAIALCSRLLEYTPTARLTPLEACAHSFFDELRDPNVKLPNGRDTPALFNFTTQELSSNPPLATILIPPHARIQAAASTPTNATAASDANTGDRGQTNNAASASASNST
# Sequence of human Mitogen-Activated Protein Kinase 1 (MAPK 1), MAPK1 (gene 5594) (P28482 whole entry, looked up): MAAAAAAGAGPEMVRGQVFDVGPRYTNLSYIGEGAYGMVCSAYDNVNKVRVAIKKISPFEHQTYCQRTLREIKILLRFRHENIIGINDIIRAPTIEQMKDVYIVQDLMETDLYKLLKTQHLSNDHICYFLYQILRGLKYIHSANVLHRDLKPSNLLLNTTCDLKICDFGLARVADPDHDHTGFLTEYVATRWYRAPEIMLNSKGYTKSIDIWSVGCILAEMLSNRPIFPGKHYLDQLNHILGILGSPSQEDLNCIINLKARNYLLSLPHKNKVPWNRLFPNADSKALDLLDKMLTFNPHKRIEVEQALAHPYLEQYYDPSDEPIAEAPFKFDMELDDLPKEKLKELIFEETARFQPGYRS
smiles,measurement,setting,value
Cc1nc(N(C)C)nc(OC(=O)N(C)C)c1C,outcome,[1],inactive
same,AC50,[2],16.9 µM (active)
COP(=S)(OC)SCn1nnc2ccccc2c1=O,outcome,[3],inactive
same,outcome,[4],inactive
CN=C=S,outcome,[1],inactive
same,outcome,[5],inactive
N#Cc1c(Cl)cccc1Cl,outcome,[4],inactive
Clc1nc(Cl)nc(Nc2ccccc2Cl)n1,outcome,[1],inactive
same,outcome,[6],inactive
same,outcome,[7],inactive
same,outcome,[8],inactive
same,outcome,[9],inactive
same,outcome,[4],inactive
same,outcome,[10],inactive
same,outcome,[5],inactive
CCNP(=S)(OC)O/C(C)=C/C(=O)OC(C)C (stereo not drawn),outcome,[4],inactive
COC(=O)NS(=O)(=O)c1ccc(N)cc1,outcome,[11],inactive
same,outcome,[4],inactive
CNC(=O)N(C)c1nnc(C(C)(C)C)s1,outcome,[1],inactive
Cc1cnc(C2=NC(C)(C(C)C)C(=O)N2)c(C(=O)O)c1 (stereo not drawn),outcome,[9],inactive
same,outcome,[10],inactive
Cc1ccc(N=CN(C)C=Nc2ccc(C)cc2C)c(C)c1,outcome,[1],inactive
CCN(CC)C(=O)C(C)Oc1cccc2ccccc12 (stereo not drawn),outcome,[12],inactive
same,AC50,[2],16.7 µM (active)
CC(C)=CC1C(C(=O)OCc2coc(Cc3ccccc3)c2)C1(C)C (stereo not drawn),AC50,[13],33.6 µM (active)
OC(c1ccc(Cl)cc1)(c1ccc(Cl)cc1)C(Cl)(Cl)Cl,outcome,[13],inactive
CCOP(=O)(OCC)Oc1nc(Cl)c(Cl)cc1Cl,AC50,[13],14.4 µM (active)
same,outcome,[1],inactive
same,AC50,[2],0.00463 µM (active)
C=CCOC(=O)C(C)(C)OC(=O)c1cc(-n2c(=O)cc(C(F)(F)F)n(C)c2=O)ccc1Cl,outcome,[1],inactive
N#Cc1c[nH]cc1-c1cccc2c1OC(F)(F)O2,outcome,[7],inactive
same,outcome,[14],inactive
Cn1c(-c2ccccc2)cc(-c2ccccc2)[n+]1C,AC50,[2],4.69 µM (active)
CCCC(=NOCC)C1=C(O)CC(CC(C)SCC)CC1=O (stereo not drawn),outcome,[15],inactive
same,AC50,[16],14.1 µM (active)
same,outcome,[10],inactive
CN/C(=N\[N+](=O)[O-])NCc1cnc(Cl)s1,outcome,[1],inactive
same,AC50,[17],22.2 µM (active)
Nc1c(Cl)c(F)nc(OCC(=O)O)c1Cl,outcome,[1],inactive
Nc1c(Cl)c(Cl)nc(C(=O)O)c1Cl,outcome,[11],inactive
Nc1cnn(-c2ccccc2)c(=O)c1Cl,outcome,[18],inactive
CCOP(=S)(OCC)Oc1nc(Cl)n(C(C)C)n1,outcome,[13],inactive
same,AC50,[2],4.75 µM (active)
O=C(Nc1ccccc1-c1ccc(Cl)cc1)c1cccnc1Cl,outcome,[1],inactive
CCCN(CC)CC1COC2(CCC(C(C)(C)C)CC2)O1 (stereo not drawn),outcome,[4],inactive
CC1(C)C(C=C(Cl)Cl)C1C(=O)OC(C#N)c1cccc(Oc2ccccc2)c1 (stereo not drawn),AC50,[15],3.06 µM (active)
same,outcome,[1],inactive
same,AC50,[5],11.8 µM (active)
COP(=O)(OC)O/C(C)=C/C(=O)N(C)C,AC50,[2],17.4 µM (active)
O=C(O)c1c(Cl)ccc2cc(Cl)cnc12,AC50,[2],8.48 µM (active)
CC(C)(C)C(=O)C(Oc1ccc(Cl)cc1)n1cncn1 (stereo not drawn),outcome,[4],inactive
CC1(C)C(C(=O)OC(C#N)c2cccc(Oc3ccccc3)c2)C1(C)C (stereo not drawn),outcome,[13],inactive
same,outcome,[1],inactive
CC(C)N1C(=O)N(c2ccccc2)CSC1=NC(C)(C)C,AC50,[15],2.96 µM (active)
Cc1c(COC(=O)[C@@H]2[C@H](/C=C(\Cl)C(F)(F)F)C2(C)C)cccc1-c1ccccc1,outcome,[13],inactive
same,outcome,[1],inactive
same,outcome,[5],inactive
O=C1C2CC=CCC2C(=O)N1SC(Cl)(Cl)Cl (stereo not drawn),outcome,[19],inactive
same,AC50,[8],7.99 µM (active)
same,AC50,[3],16.7 µM (active)
same,outcome,[11],inactive
COC(=O)N(C(=O)N1CO[C@@]2(C(=O)OC)Cc3cc(Cl)ccc3C2=N1)c1ccc(OC(F)(F)F)cc1,outcome,[15],inactive
same,outcome,[1],inactive
same,outcome,[20],inactive
CC(C)NC(=O)N1CC(=O)N(c2cc(Cl)cc(Cl)c2)C1=O,outcome,[6],inactive
CC1(C)CCC(=Cc2ccc(Cl)cc2)C1(O)Cn1cncn1 (stereo not drawn),outcome,[2],inactive
CC(C)C1(C)N=C(c2ncccc2C(=O)O)NC1=O (stereo not drawn),outcome,[16],inactive
O=c1n(Cl)c(=O)n(Cl)c(=O)n1Cl,outcome,[13],inactive
CCOC(=O)C(C)OC(=O)c1cc(Oc2ccc(C(F)(F)F)cc2Cl)ccc1[N+](=O)[O-] (stereo not drawn),outcome,[15],inactive
same,outcome,[13],inactive
same,outcome,[1],inactive
same,AC50,[5],15.3 µM (active)
CCOc1cc(C(C)(C)C)ccc1C1COC(c2c(F)cccc2F)=N1 (stereo not drawn),AC50,[13],40.9 µM (active)
